# Results published in publication PMC8384837, “Expanding the binding specificity for RNA recognition by a PUF domain”.
# Positions count from the first letter of the chain named.
# What was measured:
# Assay in all cases: yeast three-hybrid, YBZ-1, SC-Leu-His + 0.5 mM 3-AT, 4 days
# Conditions in all cases: tags: N-Gal4 AD-HA kept; label: inside an RPR1-promoter hybrid RNA with tandem MS2 sites; ssRNA
# PUM1 PUF domain R6-NRQ = target: T1, PUM1 PUF domain R6-NRQ (Homo sapiens, UniProt Q14671 828-1176, Y1044R)
# T1 sequence: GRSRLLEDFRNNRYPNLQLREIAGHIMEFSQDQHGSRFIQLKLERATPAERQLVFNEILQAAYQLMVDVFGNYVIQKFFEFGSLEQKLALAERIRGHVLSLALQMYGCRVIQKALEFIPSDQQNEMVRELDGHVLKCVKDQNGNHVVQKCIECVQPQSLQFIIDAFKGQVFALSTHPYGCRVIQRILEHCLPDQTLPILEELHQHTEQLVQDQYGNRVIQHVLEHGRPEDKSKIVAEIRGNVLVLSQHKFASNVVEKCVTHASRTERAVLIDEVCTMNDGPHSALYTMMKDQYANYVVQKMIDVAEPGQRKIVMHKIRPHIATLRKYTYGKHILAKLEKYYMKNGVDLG
# In short: (§1)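 The interaction score is the logarithmic change in variant frequency from input to selection. It uses log2, with a pseudocount of 1 for absent variants, and frequencies came from PCR-amplified, Illumina-sequenced repeat regions. The libraries were Pumilio-1 PUF domains randomized at the three base-contacting residues per repeat, co-expressed with matching RNA elements in strain YBZ-1 (LexA–MS2 coat fusion, HIS3 reporter). Plating lasted four days on SC-Leu (input) or SC-Leu-His + 0.5 mM 3-AT (selection).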
# PUM1 PUF domain R8-KFH = PUM1 PUF domain R8-KFH (Homo sapiens, UniProt Q14671 828-1176, N1122K;Y1123F;Q1126H)
# In short: as §1
# PUM1 PUF domain R6-FYR = target: T2, PUM1 PUF domain R6-FYR (Homo sapiens, UniProt Q14671 828-1176, N1043F;Q1047R)
# T2 sequence: T1 sequence with N216F, R217Y, Q220R
# In short: as §1
# PUM1 PUF domain R3-LYQ = PUM1 PUF domain R3-LYQ (Homo sapiens, UniProt Q14671 828-1176, C935L;R936Y)
# In short: as §1
# PUM1 PUF domain R4-SCM = PUM1 PUF domain R4-SCM (Homo sapiens, UniProt Q14671 828-1176, N971S;H972C;Q975M)
# In short: as §1
# PUM1 PUF domain R3-RPS = PUM1 PUF domain R3-RPS (Homo sapiens, UniProt Q14671 828-1176, C935R;R936P;Q939S)
# In short: as §1
# PUM1 PUF domain R8-KWW = PUM1 PUF domain R8-KWW (Homo sapiens, UniProt Q14671 828-1176, N1122K;Y1123W;Q1126W)
# In short: as §1
# PUM1 PUF domain R5-GKD = PUM1 PUF domain R5-GKD (Homo sapiens, UniProt Q14671 828-1176, C1007G;R1008K;Q1011D)
# In short: as §1
# PUM1 PUF domain R5-GCR = PUM1 PUF domain R5-GCR (Homo sapiens, UniProt Q14671 828-1176, C1007G;R1008C;Q1011R)
# In short: as §1
# PUM1 PUF domain R2-GFD = PUM1 PUF domain R2-GFD (Homo sapiens, UniProt Q14671 828-1176, N899G;Y900F;Q903D)
# In short: as §1
sequence,measurement,setting,value
GGCUAGAACUAGUGGAUCCCCCGGCGCCCGGCGGCUCGAGCCCGGGUAAGUGUAAAUAGUCUGCAUGCCGCCGGGCGCCAUGCCUGCAGGUCGACUCUAGAAAACAUG,binding signal,PUM1 PUF domain R6-NRQ,7.58 log2 enrichment (interaction score)
same,binding signal,PUM1 PUF domain R8-KFH,2.89 log2 enrichment (interaction score)
same,binding signal,PUM1 PUF domain R6-FYR,4.96 log2 enrichment (interaction score)
same,binding signal,PUM1 PUF domain R3-LYQ,3.33 log2 enrichment (interaction score)
same,binding signal,PUM1 PUF domain R4-SCM,2.65 log2 enrichment (interaction score)
same,binding signal,PUM1 PUF domain R3-RPS,0.42 log2 enrichment (interaction score)
same,binding signal,PUM1 PUF domain R8-KWW,3.43 log2 enrichment (interaction score)
GGCUAGAACUAGUGGAUCCCCCGGCGCCCGGCGGCUCGAGCCCGGGUAAGUGUUAAUAGUCUGCAUGCCGCCGGGCGCCAUGCCUGCAGGUCGACUCUAGAAAACAUG,binding signal,PUM1 PUF domain R5-GKD,3.71 log2 enrichment (interaction score)
same,binding signal,PUM1 PUF domain R5-GCR,3.22 log2 enrichment (interaction score)
GGCUAGAACUAGUGGAUCCCCCGGCGCCCGGCGGCUCGAGCCCGGGUAAGUGUCAAUAGUCUGCAUGCCGCCGGGCGCCAUGCCUGCAGGUCGACUCUAGAAAACAUG,binding signal,PUM1 PUF domain R5-GKD,2.2 log2 enrichment (interaction score)
same,binding signal,PUM1 PUF domain R5-GCR,5.08 log2 enrichment (interaction score)
GGCUAGAACUAGUGGAUCCCCCGGCGCCCGGCGGCUCGAGCCCGGGUAAGUGUAAAGAGUCUGCAUGCCGCCGGGCGCCAUGCCUGCAGGUCGACUCUAGAAAACAUG,binding signal,PUM1 PUF domain R2-GFD,4.7 log2 enrichment (interaction score)
GGCUAGAACUAGUGGAUCCCCCGGCGCCCGGCGGCUCGAGCCCGGGUAAGCGUAAAUAGUCUGCAUGCCGCCGGGCGCCAUGCCUGCAGGUCGACUCUAGAAAACAUG,binding signal,PUM1 PUF domain R8-KFH,3.24 log2 enrichment (interaction score)
same,binding signal,PUM1 PUF domain R8-KWW,5.85 log2 enrichment (interaction score)
GGCUAGAACUAGUGGAUCCCCCGGCGCCCGGCGGCUCGAGCCCGGGUAAGUGUACAUAGUCUGCAUGCCGCCGGGCGCCAUGCCUGCAGGUCGACUCUAGAAAACAUG,binding signal,PUM1 PUF domain R4-SCM,3.79 log2 enrichment (interaction score)
GGCUAGAACUAGUGGAUCCCCCGGCGCCCGGCGGCUCGAGCCCGGGUAAGUGUAAUUAGUCUGCAUGCCGCCGGGCGCCAUGCCUGCAGGUCGACUCUAGAAAACAUG,binding signal,PUM1 PUF domain R3-RPS,3.4 log2 enrichment (interaction score)
